Experimental data from PMC7862700, “An all-to-all approach to the identification of sequence-specific readers for epigenetic DNA modifications on cytosine”.

Key:
Assay in all cases: DAPPL (digital affinity profiling via proximity ligation, sequencing); 10 mM Tris-HCl pH 7.5, 50 mM NaCl, 1 mM DTT, 4% glycerol, room temperature, 30 min; GST-TFs on glutathione beads, 16-mer random dsDNA library, 0.1% formaldehyde crosslink after washing; high values mean tight binding
Conditions in all cases: protein: recombinant; tags: N-terminal GST; dsDNA, one strand shown
FLI1 = molecular target: T1, FLI1 (Homo sapiens, UniProt Q01543 1-452)
T1 sequence: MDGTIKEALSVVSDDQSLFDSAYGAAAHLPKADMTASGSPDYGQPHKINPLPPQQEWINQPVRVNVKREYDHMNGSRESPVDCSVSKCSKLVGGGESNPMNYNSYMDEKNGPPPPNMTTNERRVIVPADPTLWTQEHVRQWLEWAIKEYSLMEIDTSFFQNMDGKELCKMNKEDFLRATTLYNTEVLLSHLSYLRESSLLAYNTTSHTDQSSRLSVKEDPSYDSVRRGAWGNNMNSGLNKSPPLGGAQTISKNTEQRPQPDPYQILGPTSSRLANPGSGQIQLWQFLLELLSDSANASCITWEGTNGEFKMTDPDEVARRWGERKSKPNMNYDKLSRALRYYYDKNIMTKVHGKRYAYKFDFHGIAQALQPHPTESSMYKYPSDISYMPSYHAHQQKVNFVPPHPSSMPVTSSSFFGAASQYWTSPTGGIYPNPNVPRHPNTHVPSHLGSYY
How it was run: (§1)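 Binding signal is each hexamer's read frequency for a factor divided by its frequency in the tag-only sample. The factors were GST-fused human transcription factors from yeast, captured on glutathione beads, DNA-barcoded and pooled with that sample. Pools were incubated with 200 nmole of a random double-stranded 16-mer DNA library in Tris/NaCl/DTT/glycerol buffer at room temperature for 30 min, then washed, crosslinked with 0.1% formaldehyde, proximity-ligated with BsaI/T4 ligase (1 h, 37 °C), PCR-amplified and sequenced on an Illumina NextSeq500.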

ELK1 = molecular target: T2, ELK1 (Homo sapiens, UniProt P19419 1-428)
T2 sequence: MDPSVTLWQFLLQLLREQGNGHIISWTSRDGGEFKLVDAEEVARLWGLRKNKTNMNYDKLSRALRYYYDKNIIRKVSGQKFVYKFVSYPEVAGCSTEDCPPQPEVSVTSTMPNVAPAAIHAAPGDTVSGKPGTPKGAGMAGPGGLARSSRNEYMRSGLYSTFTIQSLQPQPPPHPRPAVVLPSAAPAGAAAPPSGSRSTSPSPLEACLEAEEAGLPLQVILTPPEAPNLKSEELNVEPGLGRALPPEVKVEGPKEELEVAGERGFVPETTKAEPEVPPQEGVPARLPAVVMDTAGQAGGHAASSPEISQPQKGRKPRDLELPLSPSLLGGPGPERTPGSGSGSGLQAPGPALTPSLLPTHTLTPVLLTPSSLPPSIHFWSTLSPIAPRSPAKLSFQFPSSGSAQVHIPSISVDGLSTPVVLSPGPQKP
How it was run: as §1

GABPA = molecular target: T3, GABPA (Homo sapiens, UniProt Q06546 1-454)
T3 sequence: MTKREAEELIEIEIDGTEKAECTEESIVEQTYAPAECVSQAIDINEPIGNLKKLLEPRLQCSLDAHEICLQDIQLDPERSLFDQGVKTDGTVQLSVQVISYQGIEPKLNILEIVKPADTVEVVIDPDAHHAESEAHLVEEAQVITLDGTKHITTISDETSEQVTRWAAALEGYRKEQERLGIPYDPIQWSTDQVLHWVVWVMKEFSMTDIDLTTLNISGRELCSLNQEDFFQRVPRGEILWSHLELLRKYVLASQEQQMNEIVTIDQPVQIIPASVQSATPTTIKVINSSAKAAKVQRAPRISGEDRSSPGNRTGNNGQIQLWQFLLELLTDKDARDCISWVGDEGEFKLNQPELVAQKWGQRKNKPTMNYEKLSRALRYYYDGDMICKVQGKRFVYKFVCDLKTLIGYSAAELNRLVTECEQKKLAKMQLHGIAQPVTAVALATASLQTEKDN
How it was run: as §1

ERG = molecular target: T4, ERG (Homo sapiens, UniProt P11308 1-479)
T4 sequence: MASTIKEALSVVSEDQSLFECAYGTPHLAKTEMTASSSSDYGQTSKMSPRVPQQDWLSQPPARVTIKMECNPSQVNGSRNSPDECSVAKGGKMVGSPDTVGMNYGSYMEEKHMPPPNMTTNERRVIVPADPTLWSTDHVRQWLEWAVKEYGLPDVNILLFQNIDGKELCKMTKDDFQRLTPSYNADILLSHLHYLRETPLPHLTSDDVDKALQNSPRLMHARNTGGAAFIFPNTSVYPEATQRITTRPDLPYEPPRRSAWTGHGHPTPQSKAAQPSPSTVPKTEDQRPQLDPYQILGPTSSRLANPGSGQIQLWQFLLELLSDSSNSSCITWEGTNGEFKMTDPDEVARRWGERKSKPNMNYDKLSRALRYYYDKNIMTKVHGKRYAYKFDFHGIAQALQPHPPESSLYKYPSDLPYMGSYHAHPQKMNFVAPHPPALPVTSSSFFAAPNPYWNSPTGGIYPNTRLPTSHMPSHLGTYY
How it was run: as §1

ELF1 = ELF1 (Homo sapiens, UniProt P32519 1-619)
Sequence of ELF1 (P32519 whole entry): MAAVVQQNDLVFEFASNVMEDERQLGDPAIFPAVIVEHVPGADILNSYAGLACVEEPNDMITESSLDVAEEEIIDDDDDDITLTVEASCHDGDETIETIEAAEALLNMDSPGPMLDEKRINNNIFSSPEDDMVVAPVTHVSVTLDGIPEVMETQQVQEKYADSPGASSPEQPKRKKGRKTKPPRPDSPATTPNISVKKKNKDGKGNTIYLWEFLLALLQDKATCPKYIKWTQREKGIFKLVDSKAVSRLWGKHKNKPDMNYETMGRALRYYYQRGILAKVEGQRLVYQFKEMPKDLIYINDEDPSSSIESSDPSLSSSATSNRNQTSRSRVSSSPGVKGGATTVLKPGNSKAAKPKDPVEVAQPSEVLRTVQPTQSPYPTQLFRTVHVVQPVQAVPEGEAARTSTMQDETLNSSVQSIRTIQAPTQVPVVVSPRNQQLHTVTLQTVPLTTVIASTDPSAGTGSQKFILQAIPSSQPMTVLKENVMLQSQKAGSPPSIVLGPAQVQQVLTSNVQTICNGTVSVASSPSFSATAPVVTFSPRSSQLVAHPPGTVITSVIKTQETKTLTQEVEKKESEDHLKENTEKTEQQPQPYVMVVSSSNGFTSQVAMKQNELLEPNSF
How it was run: as §1

EHF = molecular target: T5, EHF (Homo sapiens, UniProt Q9NZC4 1-300)
T5 sequence: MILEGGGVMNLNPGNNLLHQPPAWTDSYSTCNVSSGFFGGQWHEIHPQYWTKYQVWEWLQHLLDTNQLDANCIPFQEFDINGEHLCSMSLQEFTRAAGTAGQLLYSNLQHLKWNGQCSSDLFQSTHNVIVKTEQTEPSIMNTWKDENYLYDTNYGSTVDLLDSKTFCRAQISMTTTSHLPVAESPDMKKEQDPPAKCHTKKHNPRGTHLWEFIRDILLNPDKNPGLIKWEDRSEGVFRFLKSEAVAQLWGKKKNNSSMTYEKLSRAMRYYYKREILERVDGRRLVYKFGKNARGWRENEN
How it was run: as §1

SPI1 = SPI1 (Homo sapiens, UniProt P17947 1-270)
How it was run: as §1

SPIB = SPIB (Homo sapiens, UniProt Q01892 1-262)
Sequence of SPIB (Q01892 whole entry): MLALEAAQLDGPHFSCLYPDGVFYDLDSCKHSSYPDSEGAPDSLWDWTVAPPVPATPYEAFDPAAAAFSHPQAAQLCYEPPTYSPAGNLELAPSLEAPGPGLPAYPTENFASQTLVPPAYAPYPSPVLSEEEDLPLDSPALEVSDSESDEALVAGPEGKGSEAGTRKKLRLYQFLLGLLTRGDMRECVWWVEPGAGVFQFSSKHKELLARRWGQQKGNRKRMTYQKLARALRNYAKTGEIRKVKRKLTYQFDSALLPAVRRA
How it was run: as §1

ELK3 = molecular target: T6, ELK3 (Homo sapiens, UniProt P41970 1-407)
T6 sequence: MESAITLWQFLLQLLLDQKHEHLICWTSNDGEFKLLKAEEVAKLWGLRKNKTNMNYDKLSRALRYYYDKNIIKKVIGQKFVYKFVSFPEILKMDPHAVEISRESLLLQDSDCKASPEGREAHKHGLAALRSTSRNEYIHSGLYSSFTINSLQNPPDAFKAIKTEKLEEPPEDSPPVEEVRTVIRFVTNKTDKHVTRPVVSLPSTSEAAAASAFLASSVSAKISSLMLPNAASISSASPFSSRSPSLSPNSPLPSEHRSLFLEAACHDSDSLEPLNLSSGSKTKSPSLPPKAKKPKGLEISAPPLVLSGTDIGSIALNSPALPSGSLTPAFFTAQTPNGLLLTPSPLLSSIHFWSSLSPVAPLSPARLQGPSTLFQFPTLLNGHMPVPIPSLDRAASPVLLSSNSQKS
How it was run: as §1

Row | Sequence | binding signal (FLI1) | binding signal (ELK1) | binding signal (GABPA) | binding signal (ERG) | binding signal (ELF1) | binding signal (EHF) | binding signal (SPI1) | binding signal (SPIB) | binding signal (ELK3)
1 | TTTATG | 1.31 fold enrichment (6-mer frequency, TF over GST control) | 1.21 fold enrichment (6-mer frequency, TF over GST control) | 1.4 fold enrichment (6-mer frequency, TF over GST control) | 1.21 fold enrichment (6-mer frequency, TF over GST control) | 1.18 fold enrichment (6-mer frequency, TF over GST control) | 1.34 fold enrichment (6-mer frequency, TF over GST control) | 1.34 fold enrichment (6-mer frequency, TF over GST control) | 1.29 fold enrichment (6-mer frequency, TF over GST control) | 1.34 fold enrichment (6-mer frequency, TF over GST control)
2 | TGGCAT | 1.23 fold enrichment (6-mer frequency, TF over GST control) | 1.2 fold enrichment (6-mer frequency, TF over GST control) | 1.2 fold enrichment (6-mer frequency, TF over GST control) | 1.14 fold enrichment (6-mer frequency, TF over GST control) | 1.17 fold enrichment (6-mer frequency, TF over GST control) | 1.12 fold enrichment (6-mer frequency, TF over GST control) | 1.11 fold enrichment (6-mer frequency, TF over GST control) | 1.07 fold enrichment (6-mer frequency, TF over GST control) | 1.13 fold enrichment (6-mer frequency, TF over GST control)
3 | TCTAAA | 1.24 fold enrichment (6-mer frequency, TF over GST control) | 1.22 fold enrichment (6-mer frequency, TF over GST control) | 1.26 fold enrichment (6-mer frequency, TF over GST control) | 1.24 fold enrichment (6-mer frequency, TF over GST control) | 1.21 fold enrichment (6-mer frequency, TF over GST control) | 1.2 fold enrichment (6-mer frequency, TF over GST control) | 1.18 fold enrichment (6-mer frequency, TF over GST control) | 1.16 fold enrichment (6-mer frequency, TF over GST control) | 1.2 fold enrichment (6-mer frequency, TF over GST control)
4 | CTTAGC | 1.22 fold enrichment (6-mer frequency, TF over GST control) | 1.17 fold enrichment (6-mer frequency, TF over GST control) | 1.26 fold enrichment (6-mer frequency, TF over GST control) | 1.22 fold enrichment (6-mer frequency, TF over GST control) | 1.22 fold enrichment (6-mer frequency, TF over GST control) | 1.25 fold enrichment (6-mer frequency, TF over GST control) | 1.21 fold enrichment (6-mer frequency, TF over GST control) | 1.21 fold enrichment (6-mer frequency, TF over GST control) | 1.22 fold enrichment (6-mer frequency, TF over GST control)
5 | GCTTCT | 1.41 fold enrichment (6-mer frequency, TF over GST control) | 1.49 fold enrichment (6-mer frequency, TF over GST control) | 1.53 fold enrichment (6-mer frequency, TF over GST control) | 1.44 fold enrichment (6-mer frequency, TF over GST control) | 1.59 fold enrichment (6-mer frequency, TF over GST control) | 1.52 fold enrichment (6-mer frequency, TF over GST control) | 1.43 fold enrichment (6-mer frequency, TF over GST control) | 1.51 fold enrichment (6-mer frequency, TF over GST control) | 1.61 fold enrichment (6-mer frequency, TF over GST control)
6 | CTCATT | 1.45 fold enrichment (6-mer frequency, TF over GST control) | 1.32 fold enrichment (6-mer frequency, TF over GST control) | 1.44 fold enrichment (6-mer frequency, TF over GST control) | 1.38 fold enrichment (6-mer frequency, TF over GST control) | 1.55 fold enrichment (6-mer frequency, TF over GST control) | 1.57 fold enrichment (6-mer frequency, TF over GST control) | 1.82 fold enrichment (6-mer frequency, TF over GST control) | 1.61 fold enrichment (6-mer frequency, TF over GST control) | 1.12 fold enrichment (6-mer frequency, TF over GST control)
7 | TTAACA | 1.18 fold enrichment (6-mer frequency, TF over GST control) | 1.13 fold enrichment (6-mer frequency, TF over GST control) | 1.15 fold enrichment (6-mer frequency, TF over GST control) | 1.15 fold enrichment (6-mer frequency, TF over GST control) | 1.17 fold enrichment (6-mer frequency, TF over GST control) | 1.13 fold enrichment (6-mer frequency, TF over GST control) | 1.15 fold enrichment (6-mer frequency, TF over GST control) | 1.14 fold enrichment (6-mer frequency, TF over GST control) | 1.19 fold enrichment (6-mer frequency, TF over GST control)
